Assay outcomes deposited in PubChem by National Center for Advancing Translational Sciences (NCATS).
ALOX12 inh: Primary qHTS assay for inhibitors of human arachidonate 12S-lipoxygenase (ALOX12): Round 2; purified 12hLO, xylenol orange hydroperoxide absorbance; Potency, µM (doses to about 108 µM), for the others: at the top dose activity change, negative = inhibition, most hits filed as inhibitors; 1.1% of 580,000 active; AID 1671190, 2021
Target sequence (P18054 whole entry, looked up): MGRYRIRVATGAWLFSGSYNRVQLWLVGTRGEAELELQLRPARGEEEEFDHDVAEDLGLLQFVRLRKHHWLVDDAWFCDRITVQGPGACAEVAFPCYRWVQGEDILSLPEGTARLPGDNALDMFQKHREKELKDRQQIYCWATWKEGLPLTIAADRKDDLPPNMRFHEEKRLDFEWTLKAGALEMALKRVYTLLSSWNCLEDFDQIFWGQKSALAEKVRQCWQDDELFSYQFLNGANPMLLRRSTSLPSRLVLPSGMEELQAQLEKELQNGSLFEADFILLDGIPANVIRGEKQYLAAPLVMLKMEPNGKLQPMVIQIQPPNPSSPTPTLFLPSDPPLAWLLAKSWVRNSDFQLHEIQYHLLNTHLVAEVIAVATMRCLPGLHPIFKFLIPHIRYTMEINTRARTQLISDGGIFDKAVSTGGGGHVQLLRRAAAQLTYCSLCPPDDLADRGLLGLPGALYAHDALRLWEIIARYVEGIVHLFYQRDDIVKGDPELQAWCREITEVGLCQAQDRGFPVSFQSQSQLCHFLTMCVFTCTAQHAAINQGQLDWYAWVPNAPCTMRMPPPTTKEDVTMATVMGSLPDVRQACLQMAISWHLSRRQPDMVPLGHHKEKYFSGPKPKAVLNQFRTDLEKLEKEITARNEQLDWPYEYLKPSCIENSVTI
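Purified human 12hLO (150 nM final) in 25 mM Hepes, 0.01% Triton X-100, pH 7.0 was preincubated 15 min at room temperature with compound. Then 40 uM arachidonic acid was added, 30 min. Hydroperoxide was read by Fe-XO absorbance ratio 573/405 nm.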
PLK1 PBD inh: qHTS for Inhibitors of PLK1-PDB (polo-like kinase 1 - polo-box domain): Primary Screen | AID 720504, 2013 | 2.8% of 360,000 active | Serine/threonine-protein kinase PLK1 (Homo sapiens), P53350 | Potency, µM, without a hit: max response, negative = inhibition, usual class: inhibitors | Plk1 PBD binding of FITC phosphopeptide, fluorescence polarization; note: series mostly up to about 57 µM; nearly all actives have a fitted effect of over 65% in size
Sfp inh: qHTS Assay for Inhibitors of Bacillus subtilis Sfp phosphopantetheinyl transferase (PPTase). 4'-phosphopantetheinyl transferase ffp (Bacillus subtilis), Q9F4F7. Biochemical Sfp PPTase activity, qHTS. Potency, µM, for the others: largest response in the series, negative = inhibition, actives largely listed as inhibitors. 3.5% of 310,000 active;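 note: the enzyme is Sfp with the accession as filed and its product quenches rhodamine fluorescence; 0% = enzyme reaction without inhibitor and -100% = no enzyme wells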
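Buffer: 50 mM Hepes-Na pH 7.6, 10 mM MgCl2, 0.01% Nonidet P-40, 0.01% BSA. Enzyme 15 nM, pre-exposed to compound 15 min; substrates then added and fluorescence change tracked over 30 min.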
VDR inh: Inhibitors of the vitamin D receptor (VDR): qHTS; Vitamin D3 receptor (Homo sapiens), P11473; VDR-SRC2-3 peptide fluorescence polarization, 2 h; Potency, µM, without a hit: max response, negative = inhibition, actives largely listed as inhibitors; 0.93% of 400,000 active; AID 504847, 2011
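Reagent solutions, kept cold and dark, are dispensed first; compounds are then pinned in at 23 nl, plates briefly spun, and incubated 2 h at ambient temperature. Inhibition of VDR–SRC2-3 peptide binding is read by fluorescence polarization.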
* hit, by the source's call; i = inactive; ? = inconclusive; nt = no result shown; ! = a repeat was not active; [ ] = another dose, or the depositor's remark. Most compounds without a hit are left out; they make up all but 4.2% or so of the library. Calls come from the whole dose curve; as a rule, active = well fitted curve in the direction sought with a large enough effect; inconclusive = small, poorly fitted or top-dose-only effect, or another doubt; inactive = no such curve, though single readings can be large; an effect the other way counts as inactive or inconclusive. Unless noted, % is set by controls: 0 for no effect and ±100 for the full control effect; potency is the fitted concentration of half-maximal effect.

SMILES	ALOX12 inh	PLK1 PBD inh	Sfp inh	VDR inh
O=C1CC(c2ccccc2)c2ncn(-c3cc(F)ccc3F)c2N1 (centres undefined)	5µM*	nt	nt	nt
O=C(CSc1ccc(-c2ccccn2)nn1)N1CCCC1	16%	13µM*	45µM*	71µM*
Cc1ccc(Oc2ccc(NC(=O)CSc3n[nH]c(N)n3)cc2)cc1	22%	-3%	-22%	-24%
CC(C)C[C@@H](CN)NC(=O)c1nc[nH]c1C(=O)N[C@@H](Cc1ccccc1)C(=O)CNC[C@H](C)NC(=O)c1nc[nH]c1C(=O)N[C@@H](CC(C)C)C(=O)O	36%	-27%	nt	-22%
COc1cc(NS(=O)(=O)c2ccc(Nc3nc(-c4ccccc4)cs3)cc2)nc(OC)n1	?	27µM*	-7%	-16%
COC(=O)C1=C(C)N(Cc2ccccc2)C(=NCc2cccc(C(F)(F)F)c2)N[C@H]1c1cccc(F)c1	?	-15%	56µM*	-3%
O=[N+]([O-])c1ccc2c(c1)N([O-])C1(CCCCC1)[N+]2=O	?	12µM*	7.1µM*	?
COc1cccc2c1NC(C(=O)O)C1CC=CC21 (centres undefined)	nt	27µM*	7.9µM*	-18%
Cc1ccc(S(=O)(=O)Cc2cc(F)c([N+](=O)[O-])cc2[N+](=O)[O-])cc1	nt	2.4µM*	-2%	-8%
O=C(O)c1ccccc1C(=O)N1N=C2/C(=C/c3cccc([N+](=O)[O-])c3)CCCC2C1c1cccc([N+](=O)[O-])c1 (centres undefined)	?	67µM*	-16%	-4%
O=CN1CCN(C(C(=O)O)c2c[nH]c3cc(NC(=O)c4ccccc4)ccc23)CC1 (centres undefined)	-12%	nt	nt	nt
CCOC(=O)c1[nH]c(C)c(CCC(=O)NCc2ccc(OC(C)C)cc2)c1C	?	nt	nt	10%
Cc1ccc(S(=O)(=O)c2nc(-c3ccccc3)oc2NCCCN2CCOCC2)cc1	-12%	-19%	11%	-12%
FC(F)Oc1ccc(NC(=S)NNc2ccnc3cc(Cl)ccc23)cc1	?	-20%	-16%	35µM*
COC(=O)c1c(NC(=O)CN2CCN(C(=O)c3ccco3)CC2)c2cc(C)ccc2n1C	-8%	-6%	-4%	-8%
CN1C(=O)c2c(sc3c2CCCC3)NC1c1ccccc1O (centres undefined)	nt	nt	40µM*	nt
Cc1ccc(Cl)cc1NC(=O)N1CCc2cc(S(=O)(=O)N3CCC(C)CC3)ccc21	-17%	nt	nt	19%
COC(=O)Cc1ccc(NC(=O)c2ccc3c(c2)C(=O)N(Cc2ccco2)C3=O)cc1	63%	-4%	10%	-11%
COc1ccc(C(=O)N[C@@H]2CCC[C@@H]2C(=O)NCCCOC(C)C)cc1	37%	nt	nt	nt
COC(=O)C1=C(C)N(C)C(=NCc2ccccc2)NC1c1ccc(F)cc1 (centres undefined)	1%	nt	nt	nt
COc1ccc(CC(=O)N2CCc3nc(C)nc(-c4ccc(Cl)cc4)c3CC2)cc1	-8%	nt	nt	nt
O=C(O)c1cccnc1SC1CC(=O)N(CCc2ccccc2)C1=O (centres undefined)	7%	-8%	12%	0%
Cc1ccc(CNC(=O)Cn2ccc3cc(S(=O)(=O)N4CCCC4)ccc32)o1	1%	-26%	50µM*	-4%
CN(C(=O)CSc1nc2c(c(=O)[nH]1)CCCC2)C1CCCCC1	-12%	27µM*	2%	-12%
CCSc1ccccc1C(=O)Nc1ccc([N+](=O)[O-])cc1OC	40µM*	-15%	?	-13%
SMILES	ALOX12 inh	PLK1 PBD inh	Sfp inh	VDR inh
Nc1sccc1C(=O)c1ccccc1	486%	-11%	28µM*	-15%
COc1cccc(OCCn2cc(C(C)=O)c3ccccc32)c1	25µM*	1%	-5%	8%
COc1ccccc1CNc1nc(-c2ccccc2)cs1	14µM*	nt	nt	nt
C#CCN(C[C@@H]1[C@@H](OC(=O)Nc2cccs2)[C@@H](OC(=O)Nc2cccs2)Cn2c(=O)n(CCCCCC)c(=O)n21)S(=O)(=O)c1ccc(C)cc1	10µM*	?	nt	nt
CCN=C1S/C(=C/c2ccc(-c3ccc(F)cc3)o2)C(=O)N1CC	nt	-4%	56µM*	-19%
Cc1cc(C(=O)NC(=S)Nc2ccccc2N2CCOCC2)ccc1[N+](=O)[O-]	28µM*	-5%	7%	2%
COc1ccc(CCNC(=O)CSC(=O)c2ccccc2)cc1OC	-23%	21µM*	45µM*	?
NCCCCCCNS(=O)(=O)c1cccc2c(Cl)cccc12	-28%	-5%	63µM*!	2%
CS(=O)(=O)N1N=C(c2ccco2)CC1c1ccc(Cl)cc1Cl (centres undefined)	?	1%	40µM*	5%
CN(C)S(=O)(=O)c1cccc(C(=O)N2CCN(S(=O)(=O)c3ccc4c(c3)OCCO4)CC2)c1	1%	-7%	nt	nt
O=C1CC(SC(=S)C2CCCC2=O)C(=O)N1 (centres undefined)	22µM*	13µM*	nt	nt
Nc1nc2c(s1)C(c1c(Cl)cccc1Cl)CC(=O)N2 (centres undefined)	14µM*	nt	nt	nt
O=C(COc1ccc(Cl)cc1)Nc1ccc(-c2nc3ccccc3s2)c(O)c1	-4%	nt	nt	-4%
O=c1oc2cc(O)ccc2s1	12%	-19%	-27%	28µM*!
N#Cc1c(-c2ccccc2)[nH]c(=S)[nH]c1=O	?	-5%	50µM*	4%
c1ccc(Oc2ncnc3ccccc23)cc1	11%	3%	nt	11%
COCCCNc1oc(-c2ccccc2F)nc1C#N	164%	24µM*	5%	?
O=C(C1CCOCC1)N1CCC2(CC1)CC(N(Cc1ccccc1)C1CC1)CCO2 (centres undefined)	33%	nt	nt	nt
CCSC1=C(C#N)C2(CCCC2)C(C#N)=C(N)N1	-2%	3µM*	?	-28%
CCCCCCSC1=C(C#N)C(=O)NC2(CCCCC2)S1	45µM*	27µM*	19%	?
O=C(Cc1cccc2ccccc12)NC(=S)Nc1cccc(C(=O)O)c1	35µM*	?	2%	-9%
O=C(NC(=S)Nc1ccc2c(c1)OCCO2)c1cccc(Br)c1	28µM*	2%	-6%	-8%
Cc1nc(SCC(=O)O)n[nH]1	-7%	3%	7%	-14%
O=C(CSc1nc2ccccc2n1Cc1cccc(Cl)c1)N1CCN(c2ccc(F)cc2)CC1	-10%	nt	nt	3%
CCOc1ccc(N/C=C/C(=O)c2ccc(Br)cc2)cc1	-80%	nt	nt	nt
SMILES	ALOX12 inh	PLK1 PBD inh	Sfp inh	VDR inh
CCOc1ccccc1NS(=O)(=O)c1cn(C)c(=O)n(C)c1=O	nt	-19%	-8%	-14%
N[C@@H](Cn1ccc(=O)n(Cc2ccccc2C(=O)O)c1=O)C(=O)O	?	nt	56µM*	0%
O=C(Nc1ccc2ccccc2c1)C(c1ccc(C(F)(F)F)cc1)n1c(=O)c(-c2cc3ccccc3[nH]2)nc2ccccc21 (centres undefined)	?	0%	nt	nt
CN(C)S(=O)(=O)c1cc(NC(=O)COC(=O)c2nn(C)c(=O)c3ccccc23)ccc1Cl	5%	nt	nt	nt
CCOCCn1c(N2CCCC2)nc2c1c(=O)[nH]c(=O)n2C	?	-14%	40µM*	-9%
O=C(NCc1ccc(F)cc1)N1CCCC(Cc2noc(-c3cccnc3)n2)C1 (centres undefined)	16%	nt	nt	nt
CN(C)CC1CCC/C(=C\c2ccc(OC(=O)c3ccc(Cl)cc3)cc2)C1=O (centres undefined)	25µM*	?	nt	?
